# Source: PubChem BioAssay AID1578 (Sanford-Burnham Center for Chemical Genomics, 2009)
# “And” between values parts separate entries of the source, which are not always exact repeats. Equal values may be shown once. Out of some 290,000 compounds screened, about 3,000 (1%) were called active. The sample holds actives, similar compounds and a random draw of the others, so the mix is not that of the screen. No stated cut-off is given here; in the data, active means inhibition mostly above about 36% (no sharp cut-off); inactive means mostly below about 34%.
# Assay: inhibition of NOD1-driven NF-kB reporter – cell-based, luminescence, uHTS, primary screen (AID 1578);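 further: HEK-293T reporter cells stimulated with the NOD1 agonist gamma-tri-DAP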
# Details: NOD1-driven NF-kB luciferase reporter cells, at 4 µM, active compounds read high
row,Compound,inhibition
1,Cc1ccccc1CC(=O)N1CCCC(CCC(=O)N2CCN(c3ccccn3)CC2)C1 (stereo unspecified),-12.6% (inactive)
2,O=C(Nc1ccccn1)c1ccc(C(=O)Nc2ccccn2)cc1,-5.1% (inactive)
3,Cc1csc(=O)n1CC(=O)OCC(=O)Nc1cc(Cl)ccc1[N+](=O)[O-],-34.9% (inactive)
4,COC(=O)c1cc(C)sc1NC(=O)CCCC(=O)O,-19.8% (inactive)
5,CC(C)(C)NC(=S)N/N=C/c1cccnc1,-10.2% (inactive)
6,CCOc1ccc(CCNC(=O)c2cc3sccc3n2C)cc1OCC,26.3% (inactive)
7,Cc1ccc(C(=O)Cn2c(C)cc(C)c(C#N)c2=O)cc1,-3.5% (inactive)
8,COc1ccc(-c2cc(C(F)(F)F)nc(-n3cncn3)n2)cc1,18.2% (inactive)
9,COc1ccccc1N1CCN(C(=O)C(C)N(c2ccc(C)cc2)S(C)(=O)=O)CC1 (stereo unspecified),-7.9% (inactive)
10,CCCCCCCN(C(=O)CCl)c1ccccc1C,27.2% (inactive)
11,CCc1ccccc1NC(=O)CCC(=O)N1CCSc2ccccc21,-3% (inactive)
12,COC(=O)c1ccc2c(=O)n(Cc3ccco3)c(SCC(=O)Nc3cc(C)on3)nc2c1,-44.8% (inactive)
13,COc1ccc(OCc2cc(C(=O)N(C)Cc3nnc(C)o3)no2)c(Cl)c1,-5.8% (inactive)
14,Cc1ccc(C2=Nn3c(COc4ccc(Cl)cc4)nnc3SC2CC(=O)O)cc1 (stereo unspecified),3.6% (inactive)
15,CCCN1C(=S)c2ccccc2C1c1ccccc1 (stereo unspecified),35.5% (inactive)
16,Clc1ccccc1OCCCOc1cccc2cccnc12,-0.6% (inactive)
17,CCOC(=O)CNC(=O)CSc1nnc(NC(=O)c2ccc(C)cc2)s1,44.8% (active)
18,N#Cc1nc(Cc2ccccc2)oc1NCc1cccnc1,-33.9% (inactive)
19,C=CCn1c(COc2ccccc2-c2ccccc2)nnc1SCC(=O)NC(=O)NCc1ccco1,-0.2% (inactive)
20,COc1cc(/C=C2\SC(=S)NC2=O)ccc1OS(=O)(=O)c1ccccc1,4.1% (inactive)
21,CCOc1ccc2noc3c2c1C(=O)c1ccccc1-3,-12.5% (inactive)
22,Cc1cccc(Cn2c(C)nc3c(N)c(C)c(C)cc32)c1,-13.6% (inactive)
23,CC(=O)c1cc2c(cc1NC(=O)CCC1CCCC1)OCO2,71.2% (active)
24,CCCCCCc1cc2cc(C(=O)Nc3ccc(OC)cc3)c(=O)oc2cc1O,-7.5% (inactive)

row,Compound,inhibition
1,COc1ccc(CCNC2CC(=O)N(C3CCCCC3)C2=O)cc1OC (stereo unspecified),-7.3% (inactive)
2,CCN1CCN(Cc2ccc(NC(=O)c3cc(NC(=O)C(=O)c4c[nH]c5ccccc45)cc(OC)c3)cc2C(F)(F)F)CC1,-3.5% (inactive)
3,O=C1NCCc2c1[nH]c1ccccc21,10.2% (inactive) and -8.1% (inactive)
4,CCN1/C(=C/c2ccc3ccccc3[n+]2CCCS(=O)(=O)[O-])C=Cc2cc(C)ccc21,-1.5% (inactive)
5,CCCCC(=O)Nc1cccc(-c2cn3ccccc3n2)c1,-43.7% (inactive)
6,Cc1nnc(NC(=O)CCS(=O)(=O)Cc2ccccc2)s1,-5.2% (inactive)
7,CCC(C)(C)c1ccc(OCCCC[n+]2ccccc2)c(C(C)(C)CC)c1,11.8% (inactive)
8,CC(C)(C)C(=O)NC1(C(F)(F)F)NC(=O)N(c2ccccc2F)C1=O (stereo unspecified),2.6% (inactive)
9,CCCCNS(=O)(=O)c1ccc2nc(SCC(=O)Nc3sccc3C#N)[nH]c2c1,65.5% (active)
10,O=C(N/N=C/c1ccccn1)c1ccccc1,-39% (inactive)
11,CCn1c(=O)c([N+](=O)[O-])c(Cl)c2ccccc21,61.2% (active)
12,O=C1CC(c2ccc(F)cc2)C2=C(CCCC2=O)N1 (stereo unspecified),-5.5% (inactive)
13,COc1cccc(-n2nnc3c(=O)n(CC(=O)N4CCCCC4)cnc32)c1,-13.7% (inactive)
14,O=C(CSc1nn(-c2ccccc2)c(=S)s1)NC(=O)NCc1ccco1,17.4% (inactive)
15,Nc1ccc(-c2ncc(-c3ccccc3)o2)cc1,46.7% (active)
16,CN(C)c1ccc(NC(=O)C(=O)C2C(=O)Nc3ccccc32)cc1 (stereo unspecified),-9.3% (inactive)
17,CCN1CCN(CCOCCOc2ccccc2-c2ccccc2)CC1,-24.4% (inactive)
18,COc1ccc(-c2nc(C#N)c(N3CCN(c4cccc(Cl)c4)CC3)o2)cc1OC,5.2% (inactive)
19,CCNC(=S)N/N=C(\C)c1ccc2ccccc2c1OC(F)F,-20.3% (inactive)
20,COc1cccc(CNC(=O)COc2ccc(C(=O)c3ccccc3)cc2)c1,4% (inactive)
21,Cc1cccc2nc(CSc3ncccc3C(=O)O)cn12,-32.8% (inactive)
22,O=C(O)c1cccc(NC(=S)N/N=C/c2ccccn2)c1,68.3% (active)
23,COc1ccc(-c2nn(CC(=O)Nc3ccc(Cl)c(Cl)c3)c(=O)c3ccccc23)cc1,15.6% (inactive)
24,c1ccc2c(c1)ncn2Cc1nnc2sc(-c3ccc4c(c3)OCO4)nn12,-4.4% (inactive)

row,Compound,inhibition
1,COc1ccc(-c2c3c(cc(C)[n+]2[O-])oc2ccc(OC)cc23)cc1,-20% (inactive)
2,Cc1cccc(Cc2nnc(CCC(=O)N(C)Cc3ccncc3C)o2)c1,-15.4% (inactive)
3,COc1cc2ccccc2cc1C(=O)Nc1ccc(N2CCN(C(=O)C(C)C)CC2)cc1,17.8% (inactive)
4,CC1=CC(C)(C)Nc2ccc(OC(=O)c3cccnc3)cc21,34.3% (inactive)
5,CCOC(=O)C(=Cc1ccc(Br)cc1)C(=O)OCC,36.2% (active)
6,COc1cc(SC)ccc1C(=O)Nc1ccc(Cl)cn1,16.3% (inactive)
7,O=C1/C(=C/c2cccs2)COc2ccccc21,-19% (inactive)
8,COc1cccc2c1C(=O)c1c(O)c3c(c(O)c1C2=O)C[C@@](O)(C(C)=O)C[C@@H]3O[C@H]1C[C@H](N)[C@H](O)[C@H](C)O1,108% (active)
9,COc1ccc(/C=C/c2n[nH]c(=O)c(C#N)c2C)cc1,84.3% (active)
10,NS(=O)(=O)c1cccc(NC(=O)COC(=O)CCSc2ccccc2)c1,-26.8% (inactive)
11,Nc1ccc(-c2nc3ccc(C(=O)O)cc3s2)cc1,89.8% (active)
12,O=C(/C(=N\Nc1ccc(Br)cc1)Sc1nnnn1-c1ccccc1)c1ccccc1,-15% (inactive)
13,COC(=O)Cc1ccc(NC(=O)c2ccc(C(C)(C)C)cc2)cc1,88.2% (active)
14,COc1cccc(OC)c1-c1nn(-c2ncc(C(F)(F)F)cc2Cl)c(=O)o1,-7.3% (inactive)
15,N#CCOC(=O)[C@H](Cc1ccccc1)N1C(=O)c2ccccc2C1=O,-3.8% (inactive)
16,CCOC(=O)CN1C(=O)S/C(=C\c2ccc3c(c2)OCO3)C1=O,16.9% (inactive)
17,COc1ccc(C(O)(C(C)C)C(CN2CCOCC2)c2ccccc2)cc1 (stereo unspecified),5.4% (inactive)
18,N#CC(C(=O)OC1CCCCC1)c1nc2ccccc2nc1N1CCCCC1 (stereo unspecified),4.5% (inactive)
19,O=C(O)c1ccc(N/N=C/c2ccc(C(F)(F)F)cc2)cc1,17.4% (inactive)
20,COc1cccc(-c2nc(-c3ccncc3)no2)c1,-5.3% (inactive)
21,O=C(O)c1cccc(Nc2c3ccccc3nc3ccccc23)c1,-9% (inactive)
22,COc1ccc(CN2CCCC(C(=O)c3ccc(Cl)cc3)C2)cc1Cn1cccn1 (stereo unspecified),-12.4% (inactive)
23,O=C(Cc1cccs1)Nc1nc2ccccc2s1,-32.2% (inactive)
24,Fc1ccc(NC(=S)Nc2cccnc2)cc1Cl,-27% (inactive)

row,Compound,inhibition
1,CCOC(=O)CSc1nnc(Cn2c(=O)sc3ccccc32)n1-c1ccccc1C,5.4% (inactive)
2,O=C(c1ccc2ccccc2c1)N1CCCCC1,14.9% (inactive)
3,C#CCSc1nnc(-c2c[nH]c3ccccc23)n1C,-40.9% (inactive)
4,Cc1ccsc1/C=C/c1ccc2cccc(O)c2n1,63.2% (active)
5,COCCn1c(C)cc(/C=C2/NC(=O)N(Cc3ccc(C)cc3)C2=O)c1C,-2.2% (inactive)
6,Cn1c2c(c(=O)n(C)c1=O)C(CC(=O)Nc1ccccc1)C(=O)N2 (stereo unspecified),-23.5% (inactive)
7,CC(=O)c1c(CC(=O)O)[nH]n(-c2nc3ccccc3s2)c1=O,79.8% (active)
8,COC(=O)c1cccc(NC(=O)C2COc3ccccc3O2)c1 (stereo unspecified),-42.9% (inactive)
9,Cc1ccc2ncnc(Nc3cccc([N+](=O)[O-])c3)c2c1,13.8% (inactive)
10,CCOc1ccc(N2C(=O)CC(/C=C3/N(C)c4ccccc4C3(C)C)C2=O)cc1 (stereo unspecified),-9.6% (inactive)
11,O=C(Cn1nnc(-c2ccc3c(c2)OCO3)n1)NCc1ccccc1,4.7% (inactive)
12,COc1ccc2c(C)nc(Nc3nc(C)c(C)c(=O)[nH]3)nc2c1,80.7% (active)
13,NC(=NCCCCCCN=C(N)/N=C(\N)Nc1ccc(Cl)cc1)/N=C(\N)Nc1ccc(Cl)cc1,46.6% (active)
14,CCCCC(=O)Nc1cc2nn(-c3ccc(OC)cc3)nc2cc1C,-94.7% (inactive)
15,Cc1ccc(S(=O)(=O)N(CC(=O)N/N=C/c2cccc(C)c2)c2cccc3cccnc23)cc1,-9% (inactive)
16,COc1cccc(C(=O)N2CCN(C(=O)C3CC3)CC2)c1,-26.7% (inactive)
17,CCOc1cc(/C=C2/COc3ccccc3C2=O)ccc1OCC(=O)N(C)C,36.8% (inactive)
18,O=C(N/N=C/c1ccc(-c2cccc(C(F)(F)F)c2)o1)c1ccccc1O,86.8% (active)
19,CC(C)C(C)NC(=O)COC(=O)c1cc(S(=O)(=O)N(C)C)ccc1N1CCCC1 (stereo unspecified),-50.6% (inactive)
20,C=CCOc1ccccc1CNc1cccc(F)c1,2.1% (inactive)
21,CC1CCN(C(=O)C(C)Sc2nc(-c3ccccc3)cc(C(F)(F)F)n2)CC1 (stereo unspecified),15.1% (inactive)
22,N/C(=N\OC(=O)c1ccccc1)c1ccccn1,18.4% (inactive)
23,COc1ccc(S(=O)(=O)Nc2ccc(O)c(Sc3ncn[nH]3)c2)cc1,-28.8% (inactive)
24,Cc1[nH][nH]c(=O)c1/C=N/N1CCOCC1,-39.8% (inactive)
